Legend:
Assay in all cases: PBM binding z-score (relative to random genomic background probes); higher = stronger binding; sequences stand for … in GC…GCGATTGACAGCGTAGAATGAAGG
[1] = system: RARb homodimer (NR concentration 270 nM)
Method in brief: (§1)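 Ligand-free nuclear receptor dimers were bound for 1 h to custom Agilent 4×180K protein-binding microarrays. Detection used antibodies against each partner (one per run). Binding z-scores rest on regression-normalized fluorescence, with random background probes as the reference.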

[2] = system: RARg:RXRa (NR concentration 270 nM, RXRa partner concentration 90 nM)
Method in brief: as §1

[3] = system: RARg homodimer (NR concentration 270 nM)
Method in brief: as §1

[4] = system: RXRa DBDmut IVT, anti-RXR (DBD mutation: RXRa K156A/R161A, NR concentration 90 nM)
Method in brief: as §1

[5] = system: RXRa homodimer (NR concentration 180 nM)
Method in brief: as §1

[6] = system: THRa:RXRa (NR concentration 90 nM, RXRa partner concentration 90 nM)
Method in brief: as §1

[7] = system: THRa homodimer (NR concentration 90 nM)
Method in brief: as §1

[8] = system: VDR:RXRa (NR concentration 270 nM, RXRa partner concentration 90 nM)
Method in brief: as §1

[9] = system: VDR homodimer (NR concentration 270 nM)
Method in brief: as §1

Sequence | PBM binding z-score [1] | PBM binding z-score [2] | PBM binding z-score [3] | PBM binding z-score [4] | PBM binding z-score [5] | PBM binding z-score [6] | PBM binding z-score [7] | PBM binding z-score [8] | PBM binding z-score [9]
GCTGCTAGGTCCACTGATGGTCAGCTAAAGCTCG | 0.602 | -0.251 | -0.0766 | 0.741 | -0.741 | -0.256 | -0.767 | -0.609 | -0.434
CCAGACAGGTGAGAAGGTAAATCAGCCTCGATTA | 0.187 | 0.461 | 0.353 | -0.268 | 0.202 | 0.113 | -0.24 | -0.13 | -0.437
TAGCCTAGGTCCGATCGGGCCAGTATACGCTATA | -0.854 | -0.722 | -0.738 | -0.969 | -0.677 | 0.334 | -0.898 | -0.91 | -0.952
ACTTACGGGTCAACAAGGTTATAGCACGCGTATA | 3.84 | 5.44 | 5.07 | 2.33 | 5.87 | 4.04 | 1.05 | 7.08 | 2.78
TCTATTAGTTGATTAGGGCAACCGCAACAGCGGA | 0.671 | 0.648 | 0.445 | 0.932 | 0.721 | 0.679 | 0.272 | 0.526 | 0.125
CGTCCAAGGTCAAGGACAGTGAAAGAGACTCGAA | 3.94 | 6.19 | 6.78 | 3.26 | 5.3 | 3.74 | 2.83 | 3.75 | 2.03
CCAGACAGGTAAAAGGTAACTCAGTCTGGTACGC | 0.19 | 0.33 | 0.29 | -0.178 | 1.09 | 0.372 | -0.238 | 0.318 | 0.202
CCAGACAGGTGAGAAGGTGACTCAGCCTCGATTA | 1.23 | 1.04 | 0.771 | -0.175 | 0.552 | 0.445 | 0.379 | -0.0388 | -0.284
TAGCCTAGGTCCTGCGGGCCAGTATAGTGTCGGC | -0.744 | -0.626 | -0.818 | -1.46 | -0.822 | -1.56 | -0.966 | -1.05 | -0.992
AGTCGAAGTTCAGGACGAGGTAACGTAAAGCACG | 1.36 | 2.55 | 1.89 | 1.42 | 1.28 | 3.25 | 1.62 | 1.15 | 0.996
CAAACTAGGTCACGAAAGGTCAAGGTCGAATGAC | 6.07 | 7.93 | 8.86 | 2.21 | 8 | 5.14 | 3.71 | 6.61 | 4.2
TGTTGTAGATCAAGCAGGTTAAGAAAGCCTGAGT | 0.0369 | -0.0637 | 0.062 | -1.02 | -0.024 | 0.0864 | -0.545 | 0.0987 | -0.058
AGAACGAGGGCAGGCTGAGTTGATAGCAGAGTAG | 0.683 | 0.569 | 1.17 | 0.639 | 0.342 | 0.523 | -0.552 | 0.431 | 0.453
CGAACTAGGTCATCCAGAACAGTGAATACATTGA | 2.8 | 4.03 | 4.69 | 2.23 | 2.89 | 2.64 | 1.15 | 2.56 | 1.17
GCTGGCAGGCCATTTGGGTCACTCAATGACGGGC | 1.88 | 0.91 | 1.54 | -0.405 | 0.855 | 1.86 | 0.617 | 1 | 0.646
ATCGAAAGGTCGAGGTGAGTTTAGAGAAAGGGAA | 3.07 | 4.88 | 4.68 | 1.24 | 4.47 | 3.01 | 0.695 | 4.92 | 2.21
GCGACTGGGGCAACAGCAGGTTACCATAACTTAA | 0.882 | 0.815 | 0.776 | -0.15 | 0.454 | 1.67 | -0.275 | -0.189 | -0.281
GCTTGTCGATCAAGGTTAAGAAAGACTAAGCTAA | 0.0989 | 0.457 | 0.385 | -0.057 | 0.794 | 1.68 | -0.268 | -0.0633 | -0.484
GCGACTGGAGCAAAGCAGGTTACCATAAGGTTGG | 0.0117 | -0.319 | -0.395 | -0.723 | 0.0642 | 1.75 | -0.495 | -0.418 | -0.492
CGTCAAAGTACAACTAAGGTAACGTAAAGCACGC | 1.16 | 1.03 | 1.21 | 0.971 | 0.543 | 3.77 | 1.62 | 0.523 | 0.523
CGAACGAGGGCATGAGTTGATCGCAAATGCCGAT | 0.684 | 1.04 | 1.28 | 2.51 | 0.767 | 1.04 | -0.361 | 1.34 | 1.79
ACTTACGGGTTAACGAGGTTATAGCACGCGTATA | 1.62 | 2.26 | 1.43 | 1.02 | 3.01 | 3.09 | 0.992 | 6.31 | 1.96
AGAACGAGGGCACGCTGAGTTCATAGCAGAGTAG | 2.79 | 4.31 | 3.34 | 3.17 | 3.08 | 3.31 | 0.849 | 6.39 | 7.01
TCTGCTAGGTCAGTTGCTCAGCTAACGAGCTGCC | 1.89 | 2.18 | 3.06 | 0.567 | 0.527 | 1.01 | -0.484 | -0.466 | -0.87
TCATATAGGTAAAGGGTGAAAGTCGGTGTGGTAA | 1.59 | 1.09 | 0.514 | 1.84 | 2.24 | 1.19 | 0.771 | 1.17 | 0.649
CGAACTAGGTCATTGGCAGGACAGTGAATAGTAA | 2.75 | 4.52 | 4.07 | 2.36 | 2.52 | 3.09 | 0.749 | 2.07 | 0.995

Sequence | PBM binding z-score [1] | PBM binding z-score [2] | PBM binding z-score [3] | PBM binding z-score [4] | PBM binding z-score [5] | PBM binding z-score [6] | PBM binding z-score [7] | PBM binding z-score [8] | PBM binding z-score [9]
TCTTGTAGGTCAAGCAGGTTAAGAAAGCCTGAGT | 3.48 | 4.8 | 5.5 | 1.7 | 4.02 | 3.08 | 0.641 | 5.16 | 1.49
CGAACTAGGTCAAGGTCAGTGAATCTCCGCACGC | 4.79 | 5.23 | 6.17 | 2.29 | 4.11 | 3.86 | 3.15 | 3.19 | 2.14
CAAACTAGGCCACCGGAAGGTCAAAGTCCGCATG | 4.21 | 4.82 | 4.07 | 0.796 | 4.1 | 2.93 | 1.18 | 3.2 | 2.29
TCTTGTAAATCAATAGAGGTTAAGAAAGTGCGCT | 1.42 | 0.907 | 0.577 | 1.23 | 1.46 | 1.56 | 0.0458 | 1.98 | 0.639
TAGCCTAGATCATTGGGCCAGTATAGTACGCATC | -0.608 | -0.554 | -0.194 | -0.443 | -0.398 | -0.832 | -0.488 | -0.685 | -0.283
CTCGAAGGGTCGTGCTCAGGTGAGTATACCAAAC | 1.59 | 3.39 | 2.01 | 1.01 | 2.52 | 3.65 | 0.851 | 1.59 | 0.628
GCTAGTTGGTCAGTAAAAGGTCACACACCGGTCG | 5.15 | 5.32 | 4.87 | 0.715 | 5.2 | 3.52 | 2.08 | 3.89 | 1.99
ATCGAAAGATCGACGAGGTGAGTATACACCGTTT | -0.514 | 0.223 | 0.471 | -0.641 | 0.512 | 1.14 | 0.311 | 0.0445 | -0.18
ACTAGCAGACCAAGGGTCACTCAAGATTAGTCCG | 3.58 | 3.6 | 3.3 | 0.335 | 3.57 | 2.42 | -0.116 | 2.58 | 1.2
TCTTGTAGATCAAGCCGGTTAAGAAAGCCTGAGT | 0.000492 | -0.162 | -0.393 | 0.918 | 0.161 | -0.0654 | -0.203 | 0.32 | 0.0355
AGAATGAGGTTATTAATATCAGGGAATTGCGGTC | 0.652 | 1.03 | 0.749 | 1.73 | 1.62 | 2.05 | 0.737 | 1.27 | 1.2
CATACTAGGTCAAGGTCAAAGTCGGTTTGTGCCA | 5.08 | 6.18 | 6.66 | 3.15 | 5.93 | 4.24 | 3.85 | 5.31 | 4.88
TGAATGAGGTTATAAGATCAGCGAACGTTGCAAA | 0.0466 | 1.48 | 1.05 | 0.409 | 1.9 | 1.61 | -0.141 | 0.842 | 0.262
CGTCCAAGGTCAATGCTGGGTCAGTGAAAGCATT | 4.74 | 7.34 | 6.47 | 3.12 | 4.97 | 4.28 | 2.52 | 4.79 | 2.62
CGTCCAACGTCAATGCTAGGTCAGTGAAAGCATT | 2.01 | 1.36 | 1.14 | 0.107 | 0.267 | 1.6 | 0.388 | 0.103 | -0.0849
CATCCAAGGTCAGAGAGGTCAGTGAATGCCGAGT | 5.53 | 6.35 | 7.37 | 3.51 | 6.54 | 4.43 | 2.83 | 7.55 | 6.11
GGAACGAGGGCAAGTTAATAGCAGAGTTTGATGG | 1.35 | 1.46 | 2.01 | 2.29 | 0.717 | 1.2 | -0.0334 | 0.803 | 1.6
ACTCACGGGTCAACGAGGTTATAGCACGCGTATA | 3.5 | 5.72 | 4.98 | 2.83 | 6.42 | 4.03 | 1.03 | 7.63 | 4.51
TTACCAAGGTGAGCTGAGCTCGTTGATCCAACTC | -0.157 | -0.164 | -0.277 | -0.78 | 0.0974 | 1 | -0.222 | -0.427 | -0.959
CCAGACAGATGAGAAGGTAACTCAGCCTCGATTA | -0.0918 | 0.0576 | 0.416 | 0.092 | 0.0859 | 0.0683 | 0.259 | 0.0435 | 0.296
CAAACTAGGTCACAGAGGTCAAATTCCGTGCGTA | 5.28 | 7.51 | 7.97 | 3.34 | 8.2 | 4.68 | 3.09 | 8.11 | 6.96
GGAACGAGGACAAGTTGATAGCAGAGTTTGATGG | 0.51 | 0.796 | 1.26 | 1.62 | 0.0511 | 2.53 | 1.58 | 0.0641 | 0.892
CCAGACAGGTGAAAGTTAACTCAGTCTGGTACGC | 0.569 | 0.669 | 0.306 | -0.00485 | 1.2 | 0.251 | -0.579 | 0.0177 | -0.235
CAAACTAGCTCAAAGGTCAAAGTCGAGCCAACCA | 4.79 | 6.22 | 5.63 | 1.66 | 7.07 | 3.53 | 0.75 | 4.72 | 2.62
GATACAAGGTCAAGGCCAGAGTACGCGTATTGAT | 4.63 | 5.82 | 6.11 | 2.63 | 5.5 | 3.88 | 2.35 | 4.39 | 2.41
TCACGGAGGACACGAAAGGTCAGAGCTCGACATC | 4.82 | 4.96 | 5.55 | 1.1 | 4.31 | 3.55 | 1.26 | 3.47 | 1.17

Source: the supplement of paper PMC6555819
